Reference: PubChem BioAssay (NCI)
Compounds without any hit were thinned out: in the full panel of roughly 79,000, 15% have a hit. No stated cut-off is given here; in the data, active means growth inhibition above about 70%; inactive means the rest. Where a SMILES comes first, the peptide text is derived from it. The star is where a group is joined. Myristoyl = CCCCCCCCCCCCCC(=O)*

Key:
[1] = NCI Yeast Anticancer Drug Screen. Data for the rad50 strain (AID 155);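 further: 0% = growth of vehicle-only cultures of the same strain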; conditions: S. cerevisiae rad50 strain growth inhibition; at 50.0 µM; active compounds read high
Procedure, shortened: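 Compounds were tested on a yeast strain with an engineered DNA damage repair alteration; the reported value is growth inhibition normalised to vehicle treatment.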

[2] = NCI Yeast Anticancer Drug Screen. Data for the mec2-1 strain (AID 157); conditions: S. cerevisiae mec2-1 strain, at 50.0 µM, active compounds read high
Procedure, shortened: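 Yeast mec2-1 mutant treated with compound. Readout: growth inhibition vs vehicle controls.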

[3] = NCI Yeast Anticancer Drug Screen. Data for the sgs1 mgt1 strain (AID 161);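 further: 0% = growth of cultures given vehicle only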; conditions: S. cerevisiae sgs1 mgt1 strain, at 50.0 µM, active compounds read high
Procedure, shortened: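 Test agents were incubated with a DNA-repair-mutant yeast strain. Growth was then read and compared against vehicle-treated controls.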

[4] = NCI Yeast Anticancer Drug Screen. Data for the cln2 rad14 strain (AID 165);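 further: 0% = growth equal to vehicle treated cultures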; conditions: S. cerevisiae cln2 rad14 strain, at 50.0 µM, active compounds read high
Procedure, shortened: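 cln2 rad14 yeast strain; compound exposure; growth inhibition read vs vehicle controls.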

[5] = NCI Yeast Anticancer Drug Screen. Data for the bub3 strain (AID 167); conditions: S. cerevisiae bub3 mutant strain, at 50.0 µM, active compounds read high
Procedure, shortened: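 Growth of a checkpoint-deficient yeast mutant is measured after compound exposure. Values represent inhibition relative to vehicle.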

[6] = NCI Yeast Anticancer Drug Screen. Data for the mlh1 rad18 strain (AID 175); conditions: S. cerevisiae mlh1 rad18 strain growth inhibition; at 50.0 µM; active compounds read high
Procedure, shortened: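 Yeast w/ defined DNA-repair lesions; compound exposure; growth vs vehicle controls → % inhibition.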

Measured: growth inhibition

N#C/C(=C/N1C(=O)CC(=O)NC1=S)c1cccc(Cl)c1
inactive: [1] -30.7% | [2] -14.3% | [3] -31.2% | [4] 18.2% | [5] -28.8% | [6] -48.5%

COc1ccc(C2Oc3cc(OC)c(OC)cc3C2CCl)cc1OC (stereo not given)
inactive: [1] -20.1% | [2] 1.85% | [3] -46.8% | [4] -0.4% | [5] -26.9% | [6] -35.2%

Cc1c(C)c2ccc(OC(C)C(=O)O)cc2oc1=O (stereo not given)
inactive: [1] -10.9% | [2] 0.8% | [3] 22.2% | [4] 31.5% | [5] 10.1% | [6] 36%

O=C(NCCCl)NCC1CCCCO1 (stereo not given)
inactive: [1] -2.8% | [2] 7% | [3] 0.2% | [4] -76.3% | [5] -3.9% | [6] -12%

COc1cc(NC(=O)CC(C)=O)cc(OC)c1
inactive: [1] -4% | [2] -5% | [3] -10% | [4] 3.2% | [5] -18.4% | [6] -2.5%

O=C(O)CCc1ccc([N+](=O)[O-])cc1Cl
inactive: [1] 5.8% | [2] 4.95% | [3] 7.3% | [4] -24.6% | [5] -17.4% | [6] -0.4%

CC1=NN2C(=O)C(C)SC2=NC(C)(C)C1 (stereo not given)
inactive: [1] -5.6% | [2] -17.9% | [3] -3.15% | [4] 29.2% | [5] -8.2% | [6] -16.3%

O=S(=O)(O)SCCNCCCCc1ccccc1
inactive: [1] -11.2% | [2] -3% | [3] 2.3% | [4] -5.35% | [5] -6.4% | [6] -22.8%

O=Cc1ccc(C(=O)O)cc1
inactive: [1] -1.35% | [2] -14.6% | [3] 0.25% | [4] -13.2% | [5] -12.8% | [6] -9.6%

COc1ccc(/C=N/N2CN(C(C)C(=O)O)C(O)(CCl)N=C2N)cc1OC (stereo not given)
inactive: [1] 0.95% | [2] -8.95% | [3] -3% | [4] -27.4% | [5] 5.1% | [6] -1.5%

COc1ccc2c(c1)C(N)CC2=O (stereo not given)
inactive: [1] 14% | [2] 7.7% | [3] 0.75% | [4] 8.75% | [5] 1.75% | [6] -12.9%

Cc1cc(C)c(C)c(C(=O)OC(C)C)c1C
inactive: [1] 2.7% | [2] -9.7% | [3] 3.35% | [4] 15.4% | [5] -3.85% | [6] -8.55%

O=C1C=CC2CCC1C2 (stereo not given)
inactive: [1] 24.8% | [2] -6.25% | [3] -20.5% | [4] 26.6% | [5] -38.8% | [6] -29.3%

CCOC(=O)c1[nH]c(-c2ccc(OC)cc2)c(C(=O)OCC)c1-c1ccccc1
inactive: [1] 38.6% | [2] -4.7% | [3] 28.8% | [4] -0.2% | [5] 3.05% | [6] 24.1%

CCCCCCCCCCCCCC(=O)NCC(=O)NC(C)C(=O)NC(CCCNC(=N)N)C(=O)NC(C)C(=O)NC(CO)C(=O)NC(C(=O)NC(CC(C)C)C(=O)NC(CO)C(=O)NCC(=O)NCC(=O)NC(CCC(=O)O)C(=O)NC(CC(C)C)C(=O)NC(CC(=O)O)C(=O)NC(CCCNC(=N)N)C(=O)NC(Cc1c[nH]c2ccccc12)C(=O)NC(Cc1ccc(O)cc1)C(N)=O)C(C)C (stereo not given) (Myristoyl-GARASVLSGGELDRWY-NH2; configuration not given here)
inactive: [1] -4% | [2] -6.9% | [3] -12.7% | [4] 8.8% | [5] -40.4% | [6] -6.5%

O=P1(O)Oc2ccc3ccccc3c2-c2c(ccc3ccccc23)O1
inactive: [1] -0.4% | [2] 30.3% | [3] -6.1% | [4] -16.9% | [5] 19.4% | [6] 15.7%

COc1ccc(/C=C2\CCN=C2c2ccccc2)cc1OC
inactive: [1] -1.65% | [2] -1.85% | [3] 2.85% | [4] -23.3% | [5] 4.4% | [6] 2.65%

O=C1/C(=C/c2ccccc2)CCCC/C1=C\c1ccccc1
inactive: [1] 27.9% | [2] 31% | [3] 40.5% | [4] -1.9% | [5] 9.75% | [6] 15.9%

O=C(c1ccco1)N(C(=S)N1CCN(c2ccccc2)CC1)c1ccccc1
inactive: [1] -79.7% | [2] -24.4% | [3] -35.5% | [4] -4.4% | [5] -18.1% | [6] -35.2%

COc1ccc(CCN2CN=C(Sc3ccc([N+](=O)[O-])cc3Cl)NC2)cc1OC
inactive: [1] 11% | [2] -11.2% | [3] 7.55% | [4] 10% | [5] 21.9% | [6] 11.1%
